Screening results as filed in PubChem.
The sample as a whole holds a higher share of hits than the screen did.
Shiga inhibitor: Shiga toxin inhibition. Vero cells, Shiga toxin protein synthesis inhibition reporter. inhibition, % at 38.7 µM. 290,000 tested, 9.2% active. AID 2315; in the data active = inhibition mostly above about 28%, no sharp cut-off; inactive = mostly below about 43%
NS1 inh: influenza NS1 inhibition. Potency, µM (series often up to 46.1 µM). 270,000 tested, 0.4% active; calls by dose curve; note: actives are rising curves; nearly all actives have a fitted effect of over 50% in size
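Read-out: OD600 growth recovery of NS1-expressing budding yeast. Cells grown overnight at 30C in -URA glucose medium, washed, resuspended and diluted 1:100 in 2% galactose assay medium, pH 6.0. Same strain lacking NS1 served as positive control.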
Cycloheximide cs: counter-screen for Shiga toxin inhibitors: cycloheximide protein synthesis inhibition; cell reporter, cycloheximide protein synthesis inhibition counterscreen; max response, %; 300,000 tested, 12% active; AID 2314; in the data active = max response mostly above about 13%, no sharp cut-off; inactive = mostly below about 14%; note: read at 38.3 µM for the half of the compounds with a filed dose
AmpC inh detg: AmpC beta-lactamase inhibition with detergent present; 370,000 tested, 0.041% active; AmpC hydrolysis of nitrocefin, absorbance 480 nm, 0.01% Triton; Potency, µM (doses to about 114 µM), actives largely listed as inhibitors; AID 485294; note: nearly all actives have a fitted effect of over 25% in size
Target sequence (P00811 whole entry, looked up): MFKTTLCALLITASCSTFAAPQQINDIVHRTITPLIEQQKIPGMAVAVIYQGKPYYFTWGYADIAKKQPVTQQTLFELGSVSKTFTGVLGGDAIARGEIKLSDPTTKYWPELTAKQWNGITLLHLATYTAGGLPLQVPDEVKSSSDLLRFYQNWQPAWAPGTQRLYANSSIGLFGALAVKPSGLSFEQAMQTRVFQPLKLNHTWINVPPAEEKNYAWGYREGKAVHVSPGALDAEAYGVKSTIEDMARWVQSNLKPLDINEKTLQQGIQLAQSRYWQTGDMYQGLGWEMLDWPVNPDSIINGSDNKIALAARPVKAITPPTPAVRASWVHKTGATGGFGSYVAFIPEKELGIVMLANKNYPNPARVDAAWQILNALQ
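20 mM phosphate pH 7.0 + 0.01% (detergent screen) or 0.0001% Triton X-100; 5.3 nM AmpC reagent; cpd preinc 15 min RT; nitrocefin (800 uM stock) to start; A480 q20 s × 4 min; Activity was normalised to no-enzyme and no-compound control wells.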
AmpC inh no detg: AmpC beta-lactamase inhibition without detergent; P00811; Potency, µM (titrated, usually from 57.1 µM), hits mostly inhibitors; AmpC nitrocefin hydrolysis, absorbance 480 nm, 0.0001% Triton; 330,000 tested, 0.52% active; note: nearly all actives have a fitted effect of over 20% in size
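AmpC (5.3 nM in the dispensed reagent) in 20 mM phosphate pH 7.0 with 0.01% (detergent screen) or 0.0001% Triton X-100 was preincubated with compounds for 15 min at room temperature. Nitrocefin was then added from an 800 uM solution, and hydrolysis was followed at 480 nm.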
Numbers stand for hits; - = inactive; ? = inconclusive; . = no result given; + = active, no number; [ ] = dose if it differs, or a comment. Unless noted, calls come from the whole dose curve; as a rule, active = well fitted curve in the direction sought with a large enough effect; inconclusive = small, poorly fitted or top-dose-only effect, or another doubt; inactive = no such curve, though single readings can be large; an effect the other way counts as inactive or inconclusive.

SMILES	Shiga inhibitor	NS1 inh	Cycloheximide cs	AmpC inh detg	AmpC inh no detg
CCOc1ccccc1CNC(=O)Cn1c(=O)c2cccn2c2ccc(F)cc21	.	.	.	-	.
O=[N+]([O-])c1cnc(Sc2ccncn2)s1	-	-	-	?	-
COc1ccc(N=C(N)N=C(N)N)c(OC)c1	-	-	-	-	-
COCCCN1C(=O)C(=O)/C(=C(/O)c2ccc(S(=O)(=O)N3CCOCC3)cc2)C1c1ccc(OC)cc1 (stereo unspecified)	-	-	-	-	-
COCCN1Cc2cccc(C(=O)Nc3ccc(C)cc3C)c2C1=O	.	.	.	-	.
COc1ccc(CCn2c(O)cc3nn(-c4nc5ccccc5s4)c(=O)c-3c2C)cc1	-	?	-	-	10µM
CCOc1ccc(C(=O)Nc2ccc(N3CCCC3)cc2)cc1	-	-	19.4	-	-
O=C(NCCc1ccncc1)Nc1ccc(F)cc1	-	-	-	-	-
Cc1nc(NCCc2ccc(F)cc2)c2nnn(Cc3ccccc3)c2n1	-	-	-	-	-
C/C(=N\NC(=O)c1csc2ccccc12)c1ccc(O)cc1	-	-	18	-	-
CCc1ccc(NC(=O)CSc2ccccn2)cc1	-	.	40	-	-
CN(C)S(=O)(=O)c1ccc(C(=O)Nc2ccc3ncccc3c2)cc1	41.2	-	32.4	?	-
CCOC(=O)c1cnn(-c2nc(-c3ccccc3)cs2)c1C(F)(F)F	-	-	-	-	-
CC(O)c1cccc(NC(=O)CCCc2ccccc2)c1 (stereo unspecified)	49	-	-	-	-
CC(C)Oc1ccc(C(=O)N2CCC(c3nc4ccccc4s3)CC2)cc1	.	.	.	-	.
Brc1ccc(-c2cn3nc4c(nc3n2)CCCC4)cc1	122	-	46	-	-
CCN(CC)c1ccc(C(=O)n2cnc3ccccc32)cc1	-	-	25	-	-
COc1ccc(CC2=CC(=O)c3ccccc3C2=O)cc1	123	-	56	-	-
CCOC(=O)N1CCN(C(=O)CCCOc2ccccc2)CC1	113	-	29	?	-
Cc1ccc(Cl)cc1NC(=S)N(C)N	-	-	-	-	-
Cn1c(=O)c2sccc2n2c(CCC(=O)NCc3ccc(F)cc3)nnc12	.	.	.	-	.
Cc1ccc(-c2cc(C(=O)Nc3ccc(S(=O)(=O)Nc4ncccn4)cc3)[nH]n2)c(O)c1C	-	-	-	-	-
O=C1N=C(N2CCCCC2)S/C1=C\c1ccncc1	-	-	-	-	-
CCOC(=O)C1CSC(CC(=O)Nc2ccc(OC(F)(F)F)cc2)C(=O)N1 (stereo unspecified)	-	-	-	-	-
COc1cccc(NC(=O)c2cc3ccccc3oc2=O)c1	.	-	42	?	-
SMILES	Shiga inhibitor	NS1 inh	Cycloheximide cs	AmpC inh detg	AmpC inh no detg
Cc1ccc(NC(=O)COC(=O)Cn2nc(C)c([N+](=O)[O-])c2C)c([N+](=O)[O-])c1	-	-	28	-	-
C[N+](C)(C)CCOP(=O)(O)OP(=O)([O-])OC[C@H]1O[C@@H](n2ccc(N)nc2=O)[C@H](O)[C@@H]1O	-	-	-	-	-
O=C(NCCN1CCCCC1)Nc1ccc(Br)cc1	-	-	-	-	-
O=C(OCc1ccccc1)[C@@H]1COC(c2ccc(Br)cc2)=N1	+	.	38	.	.
COc1ccc(Cn2c(SCC(=O)N3CCN(c4ccc(F)cc4)CC3)nc3ccccc32)cc1	.	.	.	-	.
CC1CCN(S(=O)(=O)c2cc(F)ccc2CN2C(=O)c3cccnc3C2=O)CC1	-	-	-	-	-
Cc1nn(C)c(C)c1/C=N/NC(=O)c1csc2ccccc12	-	-	18.2	-	-
O=[N+]([O-])c1ccc(-c2cn3c(n2)CCC3)cc1	104	-	57	-	-
CC1(C(=O)Nc2nc3ccccc3s2)CC1(Br)Br (stereo unspecified)	94	-	44	-	-
COc1ccc(CNC(=O)c2cccc(NC(=O)N3CCSc4ncccc43)c2)cc1	.	.	.	-	.
O=C(/C=C/c1ccccc1)Nc1scc(-c2ccccc2)c1C(=O)O	58.5	-	29.6	-	-
Cc1ccc(NC(=O)CSc2nnc(N)s2)c(C)c1	.	.	.	-	.
O=C(Nc1cc2ccccc2oc1=O)c1ccccc1	87	.	31	-	-
C=CCn1c(C(O)c2ccccc2)nc2ccccc21 (stereo unspecified)	.	-	16.0	?	-
CCc1cccc(NC(=O)Nc2cccs2)c1	+	-	28.2	-	15.8µM
Cc1ccc(N/N=C(\C#N)C(=N)N2CCOCC2)cc1	+	-	56.2	-	-
COc1ccc(Cl)cc1NC(=O)C(C)n1nnc2sc3c(c2c1=O)CCCC3 (stereo unspecified)	.	.	.	-	.
CN(C)S(=O)(=O)c1ccc(NC(=S)NC(=O)c2ccc(Br)o2)cc1	-	.	-	-	-
C=CCNC(=O)c1ccncc1	-	-	-	?	-
COc1ccc([C@@H]2CC(=O)c3c(O)cc(O[C@@H]4O[C@H](CO)[C@@H](O)[C@H](O)[C@H]4O[C@@H]4O[C@@H](C)[C@H](O)[C@@H](O)[C@H]4O)cc3O2)cc1	-	.	-	.	.
CN1N=C(c2ccc(F)c(F)c2)CSC1=NCc1ccccc1	-	.	-	?	-[11.4 µM]
O=C(N/N=C/c1ccccc1)c1cc(-c2ccc3c(c2)OCO3)n[nH]1	-	-	14	-	-
CSc1ccc(/C=C/C(=O)c2c(O)cc(C)oc2=O)cc1	52	?	37	-	28µM
N#Cc1ccccc1NC(=O)Nc1cccc(Cl)c1	-	-	-	-	.
Cc1ccc(C)c(NC(=O)c2ccccc2C(=O)c2ccccc2)c1	-	.	-	-	-
SMILES	Shiga inhibitor	NS1 inh	Cycloheximide cs	AmpC inh detg	AmpC inh no detg
CCn1c(O)c(C=Nc2ccccc2)sc1=S	85.1	.	38.3	-	-
CCc1ccc(Nc2ncc3c(n2)CC(C)(C)CC3=O)cc1	75	-	57	-	-
Brc1ccccc1-n1nnc(-c2nccs2)n1	76.7	-	48.8	-	-
CC(=O)c1ccc(NC(=S)Nc2cccc3cnccc23)cc1	46.5	-	36.1	-	-
Cc1ccc(NC(=S)NCC23C=CC(O2)C2C(=O)N(c4ccc(C)cc4)C(=O)C23)cc1 (stereo unspecified)	-	-	56	-	-
Cc1nc2ccc([N+](=O)[O-])cc2nc1C	-	.	-	-	-
CCOC(=O)c1c(NC(=O)COC(=O)/C=C/c2ccccc2)sc(C(=O)NC)c1C	.	.	.	-	-
COc1ccc(NC(=O)C2=Cc3ccccc3OC2)cc1	-	.	-	-	-
